Results on 30 compounds are retold here after PubChem BioAssay (NCATS).

Values joined by “and” are separate entries in the source; they are usually repeats but may differ in a detail not shown here. Identical values can stand only once. Inconclusive results are not listed. Unmarked numbers belong to inactive results. Active and inactive are the calls of the source. The call rests on the fitted dose curve; in most records, active means well fitted inhibition curve with a large enough effect; inconclusive means small, poorly fitted or top-dose-only effect; inactive means flat fitted curve, though single readings scatter.
On the % scale 0 is the no-effect control and ±100 the full control effect; potency means the concentration at half of the fitted maximal effect.

This assay deals with CRL-7250. Description: Cytotoxic Profiling of Annotated Libraries Using Quantitative High-Throughput Screening (AID 1296008). Further: nearly all actives have a fitted effect of over 60% in size. As to conditions: Five cell lines viability, CellTiter-Glo ATP luminescence, 48-72 h; max response: hits give low values. An outline of the steps:
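Cytotoxicity was measured as CellTiter-Glo ATP luminescence, read after 10 min at room temperature. Compound treatment of the cells lasted 48 or 72 hr at 37 degrees Celsius in a qHTS format.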
`C/C=C(\C)C(=O)OC1CC2C(CC=C3CC(OC4CC(OC)C(OC5CC(OC)C(OC6OC(C)C(OC7OC(CO)C(O)C(O)C7O)C(OC)C6O)C(C)O5)C(C)O4)CCC32C)C2(O)CCC(C(C)=O)C12C` (stereo not given): the call was inactive.

For `Clc1ccc(OCC2=NCCN2)cc1Cl`, the result was inactive.

On to `N#CC(OC1OC(COC2OC(CO)C(O)C(O)C2O)C(O)C(O)C1O)c1ccccc1` (stereo not given), for which the compound was classed as inactive.

As to `C/C=C(\C)C(=O)OC1C(C)OC(OC2C(C)OC(OC3CCC4(C)C(=CCC5C4CCC4(C)C(C(C)OC6OC(COC7OC(CO)C(O)C(O)C7O)C(O)C(O)C6O)CCC54O)C3)CC2OC)C(O)C1OC` (stereo not given), the max response is -8.85%.

Turning to `CCCCCCn1c(=O)c(C(=O)Nc2ccc(C(=O)OCCC)cc2)c(O)c2ccccc21`, the max response is 0.836%.

As for `CCOc1ccccc1-n1c(C(C)N2CCN(C(=O)COc3ccc(Cl)cc3)CC2)nc2ccccc2c1=O` (stereo not given), the Potency was 5.17 µM (active) and 3.71 µM (active).

For the compound `CCN1C[C@]2(COC(=O)c3ccccc3N3C(=O)C[C@H](C)C3=O)CC[C@H](OC)[C@@]34[C@@H]5C[C@H]6[C@H](OC)[C@@H]5[C@](O)(C[C@@H]6OC)[C@](O)([C@@H](OC)[C@H]23)[C@@H]14`, the max response is -0.686%.

With `CN[C@H]1[C@H](O)[C@H](O[C@@H]2[C@@H](O)[C@H](O[C@H]3O[C@H]([C@H](C)O)[C@@H](O)[C@H](O)[C@H]3N)[C@@H](N)C[C@H]2N)OC[C@@]1(C)O`, the call was inactive.

In the case of `CC(C)=C1CC[C@]23CO[C@H](C2)[C@@](O)(C(=O)O)CCC13` (stereo not given in full), the max response was 4.82%.

For the compound `OC1(c2ccc(Cl)cc2)c2ccccc2C2=NCCN21` (stereo not given), the compound was called inactive.

Regarding `CC[C@H]1CN2CC[C@H]1C[C@H]2[C@H](O)c1ccnc2ccc(OC)cc12`, the call was inactive.

Turning to `C[C@@]12C[C@@H](c3ccoc3)OC(=O)C1CC[C@]1(C)[C@H]2[C@H]2C=C[C@]1(O)C(=O)O2` (stereo not given in full), the outcome was inactive.

For the compound `COC(=O)[C@@]12C(=O)C(C)C(=O)[C@]1(C)C(C)=C[C@H]1[C@]3(C=O)CC[C@H](OC(C)=O)C(C)(C)[C@H]3CC[C@@]12C` (stereo not given in full), the call was inactive.

Regarding `CCc1c(C(=O)C(N)=O)c2c(OCC(=O)OC)cccc2n1Cc1ccccc1`, the compound was called inactive.

Turning to `CN(C)CCc1c[nH]c2ccc(CN3CCN(C)S3(=O)=O)cc12`, the max response is 3.29%.

Consider `Cn1ncnc1COc1nn2c(-c3c(F)cccc3F)nnc2cc1C1CCC1`, for which the result was inactive.

Take `CCN1C[C@]2(OC(=O)c3ccccc3NC(C)=O)CC[C@H](OC)[C@@]34[C@@H]2C[C@@H]([C@@H]13)[C@@]1(O)C[C@H](OC)[C@H]2C[C@@H]4[C@]1(O)[C@H]2OC`: the max response was -8.79%.

With `CC(N)Cc1c[nH]c2ccccc12` (stereo not given), the max response was -5.98%.

`CCN1C[C@]2(COC)[C@H](O)C[C@H](OC)[C@]34[C@@H]5C[C@]6(O)[C@H](OC(=O)c7ccccc7)[C@@H]5[C@@](O)([C@H]([C@H](OC)[C@H]23)[C@@H]14)[C@@H](O)[C@@H]6OC`: the call was inactive.

Consider `CC(C)(C)c1cc(C(C)(C)C)c2c(c1)C(O)(C(F)(F)F)C(=O)O2` (stereo not given), for which the call was inactive.

On to `CN1[C@H]2C[C@H](OC(=O)[C@H](CO)c3ccccc3)C[C@@H]1[C@@H](O)C2`, for which the max response was -1.08%.

For the compound `COc1cc2c(cc1OC)[C@@]13CCN4CC5=CCO[C@H]6CC(=O)N2[C@H]1[C@H]6[C@H]5C[C@H]43`, the max response was -0.912%.

As for `CC(=O)O[C@H]1C[C@@H](OC(C)=O)C(C)(C)C2C[C@@H](O)[C@]3(C)C(CC[C@@]4(C)[C@H](C5=CC(=O)OC5O)C[C@H]5O[C@]543)[C@]21C` (stereo not given in full), the max response was 2.14%.

On to `CC1=C2C[C@H]3[C@@H](CC=C4C[C@@H](O)CC[C@@]43C)[C@@H]2CC[C@]12O[C@@H]1C[C@H](C)CN[C@H]1[C@H]2C`, for which the max response is 0.632%.

Turning to `CCCN1CCO[C@H]2c3cc(O)ccc3OC[C@@H]21`, the result was inactive.

With `C[C@H]1O[C@@H](O[C@H]2C[C@@H](O)[C@]3(CO)C4C(CC[C@]3(O)C2)[C@@]2(O)CC[C@H](C3=CC(=O)OC3)[C@@]2(C)C[C@H]4O)[C@@H](O)[C@@H](O)[C@H]1O` (stereo not given in full), the Potency is 122 nM (active).

`C[CH2][Hg][S]c1ccccc1C(=O)O`: the Potency was 16800 nM (active).

Take `CC(C)(O)[C@H]1O[C@H]2CC[C@@]3(C)[C@@](O)(CC[C@H]4Cc5c([nH]c6ccccc56)[C@@]43C)C2=CC1=O`: the max response was -14.1%.

`CC12CCC3C(CCC4(O)CC(O)CCC34C=O)C1(O)CCC2C1=CC(=O)OC1` (stereo not given): the Potency is 326 nM (active).

In the case of `CC(=O)OC12C(O)C(C)C3(O)C4C=C(C)C(=O)C4CC(CO)=CC3C1C2(C)C` (stereo not given), the max response was 1.13%.
